Shown are actives, neighbours in structure and some others; about 2.2% of the full set was active somewhere.
PLC-beta3 inh: PLC-beta3 (human) inhibition, primary screen | AID 720704 | inhibition, % at 12.2 µM | Q01970 | Purified PLC-beta3, fluorogenic substrate, fluorescence | hit rate 0.18% among 370,000
PLCg1 inh: blocks human PLC-gamma1 enzyme activity; purified PLC-gamma1, fluorogenic substrate, fluorescence; inhibition, % at 12.2 µM; hit rate 0.84% among 370,000; in the data active = inhibition above about 9.5%
GC-B act: GC-B (human) receptor activation; P20594; HEK293-GC-B cells, CNP EC30, cGMP TR-FRET; 0% at EC30 CNP, 100% saturating CNP; activation, % at 10 µM; hit rate 0.11% among 370,000; AID 1920062;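 active = activation at 10 µM reaching about 35% in either raw or pattern-adjusted values, limit read from the data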
GC-A act: GC-A (human) enzyme activation; P16066; HEK293 GC-A cells, cGMP TR-FRET, EC30 ANP; 0% at EC30 ANP, 100% saturating ANP; activation, % at 10 µM; hit rate 0.14% among 370,000; AID 1671463; in the data active = activation above about 40%
Rce1 inhib: blocks yeast Ras-converting enzyme; yeast membranes, quenched prenylated peptide cleavage fluorescence; calls only; hit rate 0.27% among 290,000;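 active = fall in fluorescence gain of 50% or more versus controls, with final raw signal at or below 3038400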
M18AAP inhibitor: PfM18AAP enzyme inhibition; recombinant PfM18AAP, H-Glu-NHMec fluorogenic cleavage; inhibition, % at 7.35 µM; hit rate 1.2% among 290,000;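 active = inhibition above the campaign mean inhibition over all tested compounds plus 3 SD, cut at about 28% in these data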
PLCg1 ctr: counter-screen for PLC-beta3 inhibitors: inhibitors of human PLC-gamma1 | shares compounds with PLCg1 inh | purified PLC-gamma1, fluorogenic substrate, fluorescence | inhibition, % at 12.3 µM | hit rate 3.1% among 3,300 | AID 743258; in the data active = inhibition above about 9.5%
PLCb3 confirm: human PLC-beta3 inhibition, confirmation | inhibition, % at 12.3 µM | AID 743261 | shares compounds with PLCg1 inh | hit rate 1% among 3,300 | purified PLC-beta3, fluorogenic substrate fluorescence
A number is an active result; – = inactive; · = no result given. Rule as the data show it, unless noted: active = inhibition above about 11%; inactive = the rest.

SMILES	PLC-beta3 inh	PLCg1 inh	GC-B act	GC-A act	Rce1 inhib	M18AAP inhibitor	PLCg1 ctr	PLCb3 confirm
O=C(NNC(=O)c1cccc2ccccc12)c1ccc(F)cc1	17	–	–	–	·	·	–	–
Nc1ncnc2c1ncn2[C@@H]1O[C@H](COP(=O)(O)O)[C@@H](O)[C@H]1O	–	39	–	–	–	–	48	–
O=C(CSc1nc2ccccc2nc1N1CCCC1)N1CCN(C(c2ccccc2)c2ccccc2)CC1	–	–	–	–	·	·	·	·
O=C(NCC(=O)N(c1cccnc1)C(C(=O)NC1CCCC1)c1ccccc1)c1ccco1 (stereo not drawn)	–	–	–	–	–	–	·	·
c1ccc(CNc2c3ccccc3nc3ccccc23)cc1	–	–	–	–	–	–	·	·
O=C(NCCNC(=O)c1cc(OCC(F)(F)F)ccc1OCC(F)(F)F)Nc1ccc(Cl)cc1	–	–	–	–	–	–	·	·
COc1ccc(S(=O)(=O)N2CCCC(C(=O)Nc3ccc(OC)c(OC)c3)C2)cc1 (stereo not drawn)	–	–	–	–	–	–	·	·
COc1cc2c(cc1NC(=O)CSc1nnc(-c3ccccn3)n1-c1ccccc1)oc1ccccc12	–	–	–	–	·	·	·	·
COC(=O)C1CN(Cc2cn(CCC3OCCO3)nn2)CCS(=O)(=O)N1Cc1ccccc1 (stereo not drawn)	–	–	–	–	·	·	·	·
CN(C)c1ccc(/C=N\Nc2ccccn2)cc1	–	–	–	–	–	–	·	·
COc1ccc(C(=O)NCC(C)(C)N2CCOCC2)cc1S(=O)(=O)NCc1ccc(Cl)cc1	–	12	–	–	·	·	–	–
COc1cccc(C2C(C#N)=C(N)N(N(C)C)C3=C2C(=O)CCC3)c1 (stereo not drawn)	–	–	–	–	–	–	·	·
Cc1ccc(OC(C)C(=O)N(Cc2cccs2)C2CCS(=O)(=O)C2)cc1C (stereo not drawn)	–	9.8	–	–	–	–	–	–
Cc1ccc(CN2CCC(c3cc(-c4ccc(Cl)cc4)n[nH]3)CC2)cc1	–	11	–	–	–	–	–	–
Cc1ccc2nc3n(c(=O)c2c1)CCCCC3	–	11	–	–	–	–	–	–
O=C(NCC1CC1)c1cccs1	–	–	–	–	·	·	·	·
CCn1cnc2sc(C(=O)O)c(C)c2c1=O	–	–	–	–	–	–	·	·
CN1C(=O)c2cc(NC(=O)Cc3cccs3)ccc2OC[C@@H]2O[C@@H](CC(=O)N[C@H]3CCN(Cc4ccccc4)C3)CC[C@@H]21	–	–	–	–	·	·	·	·
CCCCc1c(-c2ccccc2OC)ncn1C(C)c1ccccc1 (stereo not drawn)	–	–	–	–	·	·	·	·
CCn1c(SCC(=O)Nc2nc(C)c(C)s2)nnc1-c1cccnc1	–	9.8	–	–	·	–	–	–
Cc1ccc(-n2c(SCc3ccc(Cl)c(Cl)c3)nnc2-c2ccc(C(C)(C)C)cc2)cc1	–	–	–	–	·	·	·	·
COc1cccc(NC(=O)C(Sc2nnc(Nc3ccccc3C)s2)c2ccccc2)c1 (stereo not drawn)	–	10.0	–	–	–	–	–	–
CC1CCN(C(=O)Cn2c(=O)n(CCCC(=O)NCc3ccco3)c(=O)c3sccc32)CC1	–	13	–	–	–	–	–	–
CC(=O)Nc1ccc(/C=N/NC(=S)NC(C)C)cc1	–	12	–	–	–	–	–	–
CCOC(=O)N[C@H](C(=O)N1CCC[C@H]1C(=O)NCCc1ccccc1Cl)c1ccccc1	–	–	–	–	·	·	·	·
Cc1cc(-c2nc(C)c(C(=O)NNS(=O)(=O)c3cccc(C(F)(F)F)c3)s2)no1	–	11	–	–	–	–	–	–
c1ccc(Nc2cc(Nc3ccccc3)[nH]n2)cc1	–	22	–	–	–	–	–	–
c1ccc(-c2ccc(CNc3nc(-c4ccccn4)nnc3-c3ccccc3)cc2)cc1	–	–	–	–	·	·	·	·
C[C@@H]1COc2cc(N3CCCC3)ccc2S(=O)(=O)N1C	–	–	–	–	·	·	·	·
Cc1noc(C)c1S(=O)(=O)N1CCCc2nc(-c3ccc(Br)cc3)ccc21	–	–	–	–	·	·	·	·
